In PubChem BioAssay:

What follows are compounds tested on XIP peptide (Xip251-270) binding (assay: small-molecule binders of XIP peptide, primary screen, biochemical, small-molecule microarray, fluorescence 635/667 nm, 0.1 µg/mL protein (AID 1182)). Details: fluorescent protein binding, 635 nm, higher = more signal, called active from +8 up or from −8 down.

Composite z-score, inactive:
CC(C)c1ccc(NN2C(C(O)C(C)c3ccccc3)C=CC3C(=O)N(c4ccccc4)C(=O)C32)cc1 (stereo not given) 2.17
CC(C)C[C@@H]1NC(=O)[C@@H]2C[C@H](C(=O)NCCCCCCNC(=O)CS)[C@H](c3ccc(O)cc3)N2C1=O 3.03
COC(=O)Cn1c(C(=O)N(C)C)cc2c1C[C@H]1CN(C(=O)c3ccccc3)[C@@](Cc3ccccc3)(C(=O)OC)[C@@H]21 -0.0872
COCCOC(=O)N1C(=O)[C@@]2(c3cc(C#CCC(C(=O)OC)C(=O)OC)ccc31)[C@H](c1ccc(O)cc1)N1[C@H](c3ccccc3)[C@H](c3ccccc3)OC(=O)[C@H]1[C@@H]2C(=O)N1CCc2cc(OC)c(OC)cc2C1 0.406
Cc1ccc(S[C@]2(C(=O)NCc3ccccc3)CC(=O)N(Cc3ccccc3C(F)(F)F)[C@@H]2c2ccc(CO)cc2I)cc1 0.404
O=C1C2C=CC(C(O)C3CCCCC3)N(Nc3ccccc3F)C2C(=O)N1c1ccccc1 (stereo not given) 0.352
CC[C@H]1C2=C3C(CC[C@H]4C(OCc5ccc(F)cc5C(F)(F)F)OC[C@](C)([C@@H]34)N(C(=O)OC(C)(C)C)C2)C(COC(C)=O)C1COC(C)=O (stereo not given in full) 0.28
CC1CC/C=C\[C@H]2OC34C=CCN(CCN5CCOCC5)C(=O)[C@H]3N(C(CO)C(C)C)C(=O)[C@@H]4C2C(=O)O1 (stereo not given in full) 0.287
COC(=O)C[C@H]1O[C@]2(C(=O)N(C)c3ccccc32)[C@@H](C)[C@@H]1[Si](C)(C)c1ccccc1 -0.182
O=C1O[C@@H](c2ccccc2)[C@@H](c2ccccc2)N2[C@@H](c3ccc(OCCO)cc3)[C@]3(C(=O)Nc4ccc(C#CC5=CCCCC5)cc43)[C@@H](C(=O)Nc3nc4ccccc4s3)[C@H]12 -0.487
CCCCN1CC=CC23O[C@@H]4/C=C\CCCOC(=O)C4[C@H]2C(=O)N(CCCCCCO)[C@@H]3C1=O (stereo not given in full) 0.723
COC(=O)[C@@]1(Cc2ccc(F)cc2)[C@H]2c3cc(C(=O)N(C)C)n(CCF)c3C[C@H]2CN1C(=O)c1ccccc1 0.588
CCc1cccc(NC(=O)O[C@H]2[C@H](OC(=O)Nc3ccccc3-c3ccccc3)[C@H](OC(=O)Nc3ccccc3-c3ccccc3)[C@@H](OC)O[C@@H]2CO)c1 0.187
C=C(COC)C(=O)CC[C@H](OC(C)=O)c1ccccc1OCCO -0.245
COC(=O)C(CC#Cc1ccc2c(c1)[C@]1(C(=O)N2)[C@H](c2ccc(OCCO)cc2)N2[C@H](c3ccccc3)[C@H](c3ccccc3)OC(=O)[C@H]2[C@@H]1C(N)=O)C(=O)OC 0.372
COc1ccc([Si](C)(C)[C@H]2[C@H](CC(=O)N(CCO)Cc3ccccc3)O[C@@]3(C(=O)N(Cc4cccc(N5CCCCC5=O)c4)c4ccccc43)[C@@H]2C)cc1 2.13
COCCCNC(=O)[C@@]1(Cc2ccccc2I)c2ccccc2C(=O)N(Cc2ccccc2C(F)(F)F)[C@H]1c1ccc(CO)cc1 0.739
CC[C@@H](O[Si](C#C[Si](C(C)C)(C(C)C)C(C)C)(C(C)C)C(C)C)c1cn([C@H](C)c2ccccc2)nn1 -0.645
COCCOC(=O)N1C(=O)[C@@]2(c3cc(C#CCC(C(=O)OC)C(=O)OC)ccc31)[C@H](C(=O)N1CCc3cc(OC)c(OC)cc3C1)[C@H]1C(=O)O[C@H](c3ccccc3)[C@H](c3ccccc3)N1[C@@H]2c1ccccc1OCCO 0.629
CCCNC(=O)[C@@]1(Sc2ccc(C)cc2)CC(=O)N(Cc2cc(C(F)(F)F)cc(C(F)(F)F)c2)[C@@H]1c1ccc(CO)cc1 -0.0515
Cc1ccc(S[C@]2(C(=O)NCc3ccccc3)CC(=O)N(Cc3ccccc3Cl)[C@@H]2c2ccc(CO)cc2)cc1 1.65
CC1(C)OB(/C=C\CC(OC(=O)c2ccncc2)c2ccccc2)OC1(C)C (stereo not given) 0.258
COc1cc(Cc2cc3c(c(-c4ccccc4)n2)[Si](C(C)C)(C(C)C)OC3)cc(OC)c1OC -0.166
C=CCOC(=O)[C@H]1[C@@H]2C(=O)O[C@@H](c3ccccc3)[C@@H](c3ccccc3)N2[C@@H](c2ccc(OCCOC(=O)[C@@H]3C[C@@H]4C(=O)N[C@@H](Cc5ccccc5)C(=O)N4[C@@H]3c3ccc(O)cc3)cc2)[C@]12C(=O)Nc1ccc(I)cc12 1.12
CC1C2C(CCCO)=CC(C3C(=O)N(C(N)=O)C(=O)C23)N1Cc1cccc(OC(F)(F)F)c1 (stereo not given) 1.51
COC(=O)[C@@]1(Cc2ccccc2)[C@H]2c3cc(C(=O)N(C)C)n(Cc4nc5ccccc5[nH]4)c3C[C@H]2CN1C(=O)c1ccccc1 0.857
CO[C@H]1O[C@H](CO)[C@@H](OC(=O)Nc2cccc(F)c2)[C@H](OC(=O)Nc2ccc3c(c2)OCO3)[C@@H]1OC(=O)Nc1ccc2c(c1)OCO2 0.968
O=C1C2C=CC(C(O)c3ccccn3)N(Nc3ccc([N+](=O)[O-])cc3)C2C(=O)N1c1ccccc1 (stereo not given) 0.406
CC(C)N1C(=O)[C@@]2(Cc3ccccc31)c1ccccc1C(=O)N(Cc1ccccc1C(F)(F)F)[C@H]2c1ccc(CO)cc1 -0.0547
CN1C2C=C(c3ccc(CO)cc3)C(C3C(=O)N(C(N)=O)C(=O)C32)C1C1CC1 (stereo not given) -0.313
CC(C)C[C@@H]1NC(=O)[C@@H]2C[C@H](C(=O)NCCCCCNC(=O)CS)[C@H](c3ccc(O)cc3)N2C1=O 0.741
CN(C)CCCCNC(=O)[C@H]1C[C@H]2C(=O)N[C@@H](CCCCN(C)C)C(=O)N2[C@H]1c1ccc(O)cc1 0.0043
CCOC(=O)C[C@H]1[C@H](OC(=O)c2ccccc2-c2ccccc2)[C@@H](NC(=O)CC(C)C)c2cc(OCCCO)ccc2N1C(=O)c1ccccc1 0.539
CCCCCCc1nc(-c2ccc(OC)nc2)c(C)c2c1[Si](C(C)C)(C(C)C)OC2 -0.186
COCCCNC(=O)[C@]1(Cc2ccccc2CN=[N+]=[N-])N=C(c2ccc(OCCCO)cc2)O[C@@H]1c1ccccc1N=[N+]=[N-] 0.228
